From PubChem BioAssay AID1159580 (chemical genetic matrix, 2015)
Hit rate of the full screen: of about 5,500 compounds, about 2,000 (36%) were called active. About 18% were inconclusive and are not listed. Rule as the data show it: active = normalized growth mostly below about 0.91 (no sharp cut-off); inconclusive = no clear call, values can overlap the other calls; inactive = mostly above about 0.92. The list shows a part of the results.

Experiment: chemical genetic growth profiling, strain panel (AID 1159580);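 also: tested at 20 µM; growth read once vehicle control cultures reached saturation at 30 °C; 1 = growth at the plate median or of vehicle wells; lower values mean less growth of the strain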
Conditions: growth OD

Measured: normalized growth

O=C1[C@H](CCC(O)c2ccc(F)cc2)[C@@H](c2ccc(O)cc2)N1c1ccc(F)cc1 (some centres not stated)
inactive: S. cerevisiae deletion strains, locus YJR075W, strain HOC1, stronger effect = lower value 0.986 | S. cerevisiae deletion strains, locus YKL009W, strain mrt4, stronger effect = lower value 0.944 | S. cerevisiae deletion strains, locus YKL068W, stronger effect = lower value 0.989 | S. cerevisiae deletion strains, locus YKL085W, strain MDH1 (second series), stronger effect = lower value 0.983 | S. cerevisiae deletion strains, locus YKL085W, strain MDH1, stronger effect = lower value 0.983 | S. cerevisiae deletion strains, locus YKL160W, strain elf1, stronger effect = lower value 0.974 | S. cerevisiae deletion strains, locus YKL190W, strain CNB1, stronger effect = lower value 0.995 | S. cerevisiae deletion strains, locus YKR001C, strain vps1, stronger effect = lower value 0.968 | S. cerevisiae deletion strains, locus YKR026C, strain gcn3, stronger effect = lower value 0.961 | S. cerevisiae deletion strains, locus YKR091W, strain srl3, stronger effect = lower value 0.977 | S. cerevisiae deletion strains, locus YLL001W, strain dnm1, stronger effect = lower value 0.937 | S. cerevisiae deletion strains, locus YLL026W, stronger effect = lower value 0.977 | S. cerevisiae deletion strains, locus YLL041C, strain sdh2, stronger effect = lower value 0.967 | S. cerevisiae deletion strains, locus YLR027C, strain aat2, stronger effect = lower value 0.98 | S. cerevisiae deletion strains, locus YLR039C, strain RIC1, stronger effect = lower value 0.995 | S. cerevisiae deletion strains, locus YLR058C, strain SHM2, stronger effect = lower value 0.982 | S. cerevisiae deletion strains, locus YLR102C, strain apc9, stronger effect = lower value 0.972 | S. cerevisiae deletion strains, locus YLR113W, strain HOG1, stronger effect = lower value 1 | S. cerevisiae deletion strains, locus YLR221C, strain rsa3, stronger effect = lower value 0.986 | S. cerevisiae deletion strains, locus YLR258W, strain gsy2, stronger effect = lower value 0.972 | S. cerevisiae deletion strains, locus YLR262C, strain YPT6 (second series), stronger effect = lower value 0.988 | S. cerevisiae deletion strains, locus YLR262C, strain YPT6, stronger effect = lower value 0.978 | S. cerevisiae deletion strains, locus YLR268W, strain sec22, stronger effect = lower value 0.96 | S. cerevisiae deletion strains, locus YLR320W, strain mms22, stronger effect = lower value 0.975 | S. cerevisiae deletion strains, locus YLR330W, strain CHS5, stronger effect = lower value 0.988 | S. cerevisiae deletion strains, locus YLR342W, strain FKS1 (second series), stronger effect = lower value 1.01 | S. cerevisiae deletion strains, locus YLR342W, strain FKS1, stronger effect = lower value 0.973 | S. cerevisiae deletion strains, locus YLR357W, strain rsc2, stronger effect = lower value 0.978 | S. cerevisiae deletion strains, locus YLR370C, strain arc18, stronger effect = lower value 0.967 | S. cerevisiae deletion strains, locus YLR371W, strain rom2, stronger effect = lower value 0.971 | S. cerevisiae deletion strains, locus YLR384C, strain iki3, stronger effect = lower value 0.976 | S. cerevisiae deletion strains, locus YLR418C, strain cdc73, stronger effect = lower value 0.948 | S. cerevisiae deletion strains, locus YML016C, strain PPZ1, stronger effect = lower value 0.989 | S. cerevisiae deletion strains, locus YML032C, strain rad52, stronger effect = lower value 0.979 | S. cerevisiae deletion strains, locus YML120C, strain ndi1, stronger effect = lower value 0.968 | S. cerevisiae deletion strains, locus YML124C, strain tub3, stronger effect = lower value 0.977 | S. cerevisiae deletion strains, locus YMR058W, strain fet3, stronger effect = lower value 0.977 | S. cerevisiae deletion strains, locus YMR078C, strain ctf18, stronger effect = lower value 0.968 | S. cerevisiae deletion strains, locus YMR125W, strain sto1, stronger effect = lower value 0.971 | S. cerevisiae deletion strains, locus YMR129W, stronger effect = lower value 0.962 | S. cerevisiae deletion strains, locus YMR205C, strain PFK2, stronger effect = lower value 0.944 | S. cerevisiae deletion strains, locus YMR223W, strain ubp8, stronger effect = lower value 0.987 | S. cerevisiae deletion strains, locus YMR231W, strain pep5, stronger effect = lower value 0.994 | S. cerevisiae deletion strains, locus YMR263W, strain SAP30, stronger effect = lower value 0.997 | S. cerevisiae deletion strains, locus YMR307W, strain GAS1, stronger effect = lower value 0.976 | S. cerevisiae deletion strains, locus YNL067W, strain RPL9B, stronger effect = lower value 1 | S. cerevisiae deletion strains, locus YNL071W, strain lat1, stronger effect = lower value 0.984 | S. cerevisiae deletion strains, locus YNL128W, strain TEP1, stronger effect = lower value 0.994 | S. cerevisiae deletion strains, locus YNL153C, strain GIM3, stronger effect = lower value 0.995 | S. cerevisiae deletion strains, locus YNL183C, strain NPR1, stronger effect = lower value 0.961 | S. cerevisiae deletion strains, locus YNL209W, strain ssb2, stronger effect = lower value 0.99 | S. cerevisiae deletion strains, locus YNL233W, strain BNI4, stronger effect = lower value 0.984 | S. cerevisiae deletion strains, locus YNL248C, strain rpa49, stronger effect = lower value 0.965 | S. cerevisiae deletion strains, locus YNL250W, strain rad50, stronger effect = lower value 0.974 | S. cerevisiae deletion strains, locus YNL271C, strain bni1, stronger effect = lower value 0.968 | S. cerevisiae deletion strains, locus YNL298W, strain CLA4, stronger effect = lower value 0.961 | S. cerevisiae deletion strains, locus YNL307C, strain MCK1, stronger effect = lower value 0.961 | S. cerevisiae deletion strains, locus YNL322C, strain KRE1 (second series), stronger effect = lower value 0.971 | S. cerevisiae deletion strains, locus YNL322C, strain KRE1, stronger effect = lower value 0.994 | S. cerevisiae deletion strains, locus YNR049C, strain mso1, stronger effect = lower value 0.962 | S. cerevisiae deletion strains, locus YNR052C, strain pop2, stronger effect = lower value 0.973 | S. cerevisiae deletion strains, locus YOL006C, strain TOP1, stronger effect = lower value 0.908 | S. cerevisiae deletion strains, locus YOL012C, strain htz1 1.05 | S. cerevisiae deletion strains, locus YOL147C, strain pex11, stronger effect = lower value 0.975 | S. cerevisiae deletion strains, locus YOR001W, strain rrp6, stronger effect = lower value 0.967 | S. cerevisiae deletion strains, locus YOR061W, strain CKA2, stronger effect = lower value 0.984 | S. cerevisiae deletion strains, locus YOR069W, strain VPS5, stronger effect = lower value 0.987 | S. cerevisiae deletion strains, locus YOR070C, strain gyp1, stronger effect = lower value 0.982 | S. cerevisiae deletion strains, locus YOR080W, strain dia2, stronger effect = lower value 0.956 | S. cerevisiae deletion strains, locus YOR083W, strain WHI5, stronger effect = lower value 0.967 | S. cerevisiae deletion strains, locus YOR106W, strain vam3, stronger effect = lower value 0.918 | S. cerevisiae deletion strains, locus YOR136W, strain idh2, stronger effect = lower value 0.979 | S. cerevisiae deletion strains, locus YOR144C, strain elg1, stronger effect = lower value 0.968 | S. cerevisiae deletion strains, locus YOR184W, strain ser1, stronger effect = lower value 0.972 | S. cerevisiae deletion strains, locus YOR231W, strain MKK1, stronger effect = lower value 0.961 | S. cerevisiae deletion strains, locus YOR265W, strain rbl2, stronger effect = lower value 0.976 | S. cerevisiae deletion strains, locus YOR270C, strain vph1, stronger effect = lower value 0.801 | S. cerevisiae deletion strains, locus YOR290C, strain snf2, stronger effect = lower value 0.987 | S. cerevisiae deletion strains, locus YOR316C, strain cot1, stronger effect = lower value 0.966 | S. cerevisiae deletion strains, locus YPL051W, strain arl3, stronger effect = lower value 0.991 | S. cerevisiae deletion strains, locus YPL055C, strain LGE1, stronger effect = lower value 0.998 | S. cerevisiae deletion strains, locus YPL078C, strain atp4, stronger effect = lower value 0.908 | S. cerevisiae deletion strains, locus YPL106C, strain sse1, stronger effect = lower value 1 | S. cerevisiae deletion strains, locus YPL240C, strain hsp82, stronger effect = lower value 0.994 | S. cerevisiae deletion strains, locus YPL241C, strain CIN2, stronger effect = lower value 0.996 | S. cerevisiae deletion strains, locus YPL256C, strain CLN2, stronger effect = lower value 0.97 | S. cerevisiae deletion strains, locus YPR119W, strain clb2, stronger effect = lower value 0.984 | S. cerevisiae deletion strains, locus YPR141C, strain kar3, stronger effect = lower value 0.956 | S. cerevisiae deletion strains, locus YPR163C, strain tif3, stronger effect = lower value 0.962 | S. cerevisiae deletion strains, locus YPR167C, strain met16, stronger effect = lower value 0.966 | S. cerevisiae deletion strains, strain wtn01, stronger effect = lower value 0.971 | S. cerevisiae strains, strain wild type, stronger effect = lower value 1.01
